Results on 36 molecules are retold here after PubChem BioAssay (NCATS).

Calls of active or inactive are those of the source. A call without a number means that no potency is given here. The call rests on the fitted dose curve; in most records, active means well fitted inhibition curve with a large enough effect; inconclusive means small, poorly fitted or top-dose-only effect; inactive means no such curve, though single readings can be large or run the other way.

This assay is described as follows: qHTS assay for measurement of the activity of small molecule inhibitors on Zika virus induced Caspase-3 activity in human astrocytoma cells (AID 1224859). Particulars: SNB-19 ZIKV-induced caspase-3/7, luminescence, 6 h; series mostly up to 45.7 µM. The procedure, abridged:
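Luminescent caspase-3/7 read-out (30 min reagent, room temperature) in human SNB-19 cells infected 6 h with ZIKV (2 FFU/cell) after 1 h compound pre-incubation; Data were normalised to uninfected and infected wells.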
Background: qHTS replaces the single test concentration by a dilution series.
As for `CC(C)(C)c1ccc(S(=O)(=O)/C=C/C#N)cc1`, the Potency result is “inactive”.

In the case of `O=C1/C(=C/c2ccsc2)CC/C1=C\c1cccs1`, the Potency entry is “inactive”.

With `CCCCC#Cc1nc(NC)c2ncn([C@@H]3O[C@H](CO)[C@@H](O)[C@H]3O)c2n1`, the Potency result was “inactive”.

As for `O=C(CS)Nc1ccccc1`, the Potency result was “inactive”.

On to `CN=c1nc(-c2ccccc2)n(-c2ccccc2)s1`, for which the Potency result is “inactive”.

On to `C[N+](C)(C)CC(=O)[O-]`, for which the Potency entry was “inactive”.

Regarding `NC(=S)c1ccc[n+]([C@@H]2O[C@@H](COP(=O)([O-])OP(=O)(O)OC[C@H]3O[C@@H](n4cnc5c(N)ncnc54)[C@H](OP(=O)(O)O)[C@@H]3O)C(O)C2O)c1` (stereo partly specified), the Potency result was “inactive”.

With `Nc1nc(SCc2ccc([N+](=O)[O-])cc2)c2ncn([C@@H]3O[C@H](CO)[C@@H](O)[C@H]3O)c2n1`, the Potency entry was “inactive”.

In the case of `CN1CCC[C@H]1c1cccnc1`, the Potency entry was “inactive”.

As for `CCCCCCCCCCCCCCCCCCNC(=O)OCC(COP(=O)([O-])OCC[n+]1ccsc1)OC` (stereo unspecified), the Potency result is “inactive”.

`COc1cc(C(O)CO)ccc1OS(=O)(=O)O` (stereo unspecified): the Potency result is “inactive”.

Regarding `CCCCCCCCCCCCOCCO`, the Potency result was “inactive”.

As to `C[N+]1(C)C2CC(OC(=O)[C@H](CO)c3ccccc3)CC1C1OC12` (stereo partly specified), the Potency result was “inactive”.

For `O=C1O/C(=C/Br)CCC1c1cccc2ccccc12` (stereo unspecified), the Potency result was “inactive”.

`O=C(O)[C@@H]1C[C@H](C(=O)O)N1`: the Potency entry was “inactive”.

For the molecule `NCCO`, the Potency entry is “inactive”.

Take `C[N+]1(C)[C@@H]2CC(OC(=O)[C@H](CO)c3ccccc3)C[C@H]1[C@@H]1O[C@@H]12` (stereo partly specified): the Potency result was “inactive”.

As to `CCCCCCCCCCCCCCCC(=O)NCC(COP(=O)([O-])OCC[N+](C)(C)C)OCC` (stereo unspecified), the Potency entry is “inactive”.

For the molecule `O=C(O)CC[C@@H](C(=O)O)N1C(=O)c2ccccc2C1=O`, the Potency result is “inactive”.

As for `C#CCN1C(C)=C(C(=O)OC)C(c2cccc([N+](=O)[O-])c2)C(C(=O)OCC)=C1C` (stereo unspecified), the Potency result was “inactive”.

Regarding `O=C(O)/C=C\C(=O)O`, the Potency result was “inactive”.

For the molecule `O=C(O)Cc1ccc2c(c1)C(=O)c1ccccc1CO2`, the Potency result is “inactive”.

Turning to `NC(=O)C1=CN(C2OC(COP(=O)(O)OP(=O)(O)OC[C@H]3O[C@@H](n4cnc5c(N)ncnc54)[C@H](OP(=O)(O)O)[C@@H]3O)C(O)C2O)C=CC1` (stereo partly specified), the Potency result is “inactive”.

With `O=C(c1ccc(OCCCc2cnc[nH]2)cc1)C1CC1`, the Potency entry is “inactive”.

As to `N.N.N.N.N.N.N.N.N.N.N.N.N.N.O.O.[Ru+4].[Ru+5].[Ru+5]`, the Potency entry was “inactive”.

As to `N#C/C(=C\c1ccc(O)c(O)c1)C(=O)c1ccc(O)c(O)c1`, the Potency result is “inactive”.

For `CCCCCCCC/C=C/C(=O)O`, the Potency result was “inactive”.

For the molecule `CC(=O)/C=C1\C(=O)N(C)c2ccccc21`, the Potency result was “inactive”.

Consider `CSc1nc(N)c2ncn([C@@H]3O[C@H](COP(=O)(O)OP(=O)(O)OP(=O)(O)O)[C@@H](O)[C@H]3O)c2n1`, for which the Potency entry was “inactive”.

As for `CN(C)c1nc2c(Br)c(Br)c(Br)c(Br)c2[nH]1`, the Potency entry is “inactive”.

As to `O=c1[nH]c2cc(Cl)c(Cl)cc2[nH]c1=O`, the Potency result was “inactive”.

Consider `CC1OC1P(=O)(O)O` (stereo unspecified), for which the Potency result was “inactive”.

For the molecule `Nc1nc(Cl)nc2c1ncn2[C@@H]1O[C@H](CO)[C@@H](O)[C@H]1O`, the Potency entry is “inactive”.

With `N.N.O=C(O)C1(C(=O)O)CCC1.[Pt]`, the Potency result is “inactive”.

With `O=C(O)c1cc(=O)c2c(Cl)cc(Cl)cc2[nH]1`, the Potency entry is “inactive”.

For the molecule `CN(C)CCCO[C@@H]1[C@H]2OC(C)(C)O[C@H]2O[C@@H]1[C@H](O)CO`, the Potency result was “inactive”.
